# The list is not random: actives were taken first. Their share in the collection is about 20%.
# Cycloheximide cs = counter-screen for Shiga toxin inhibitors: cycloheximide protein synthesis inhibition. cell reporter, cycloheximide protein synthesis inhibition counterscreen. max response, %. actives 12% (n = 300,000); in the data active means max response mostly above about 13%, no sharp cut-off; inactive means mostly below about 14%; further: read at 38.3 µM for the half of the compounds with a filed dose
# Pf growth 96h = P. falciparum growth inhibition at 96 hour, primary screen for plastid delayed-death inhibitors | P. falciparum luciferase reporter growth, 96 h | Potency, µM (doses to about 28.7 µM), actives largely listed as inhibitors | actives 6.9% (n = 320,000)
#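 Plates of compound plus infected erythrocytes (2% hematocrit, 0.05% parasitemia final) incubate 96 hours, 37 C, 5% CO2. Detection reagent added; reduced luminescence from the parasites' luciferase reporter flags inhibition.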
# Shiga toxin inh = Shiga toxin inhibition; Vero cells, Shiga toxin protein synthesis inhibition reporter; inhibition, % at 38.7 µM; actives 9.2% (n = 290,000); AID 2315; in the data active means inhibition mostly above about 28%, no sharp cut-off; inactive means mostly below about 43%
# Pf growth 48h = P. falciparum growth inhibition at 48 hours (one generation) | P. falciparum luciferase growth in erythrocytes, 48 h | actives 5.9% (n = 310,000) | Potency, µM (highest dose often 28.7 µM), usual class: inhibitors
#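 In quantitative HTS format, infected erythrocytes bearing luciferase-reporter parasites were treated for a single generation at 37 C. Luminescence after adding detection reagent served as the growth measure.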
# HCMV antiviral = human cytomegalovirus inhibition | HFF cells, HCMV-luciferase reporter, 72 h; stronger effect = lower value | actives 4.5% (n = 410,000) | activity change, negative = inhibition, % at 57.5 µM | AID 1259415; in the data active means activity change below about -60%; inconclusive means no clear call, values can overlap the other calls; inactive means above about -39%
#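 Two-dose cell screen: HFF monolayers treated with compounds and infected with luciferase-expressing HCMV at 1 PFU/cell, 72 h at 37C, then lysed for luciferase measurement.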
# A number is an active result; . = inactive; ? = inconclusive; / = not tested or not shown; [ ] = dose if it differs, or a comment. Unless noted, the call rests on the fitted dose curve; in most records, active means well fitted inhibition curve with a large enough effect; inconclusive means small, poorly fitted or top-dose-only effect, or another doubt; inactive means no such curve, though single readings can be large or run the other way.
SMILES,Cycloheximide cs,Pf growth 96h,Shiga toxin inh,Pf growth 48h,HCMV antiviral
COc1nc(-c2ccc(C)cc2)ccc1-c1noc(-c2cccnc2)n1,.,12µM,.,.,.
Cc1cc(C)cc(OCc2nc3ncc(Br)cc3[nH]2)c1,/,/,/,/,-63
Cc1nc2ccn(Cc3cccnc3)c(=O)c2cc1C(=O)Nc1ccc(OC(F)(F)F)cc1,/,/,/,/,.
COc1cccc2cc(C(=O)Nc3ccc(S(=O)(=O)NCC4CCCO4)cc3)c(=O)oc12 (centres undefined),.,.,.,2.1µM,.
CC(=O)Nc1ccc(NC(=O)c2nc(S(=O)(=O)Cc3ccccc3)ncc2Cl)cc1,37,?,94,.,-86
O=C(CCSc1nnnn1-c1ccccc1)N1CCOCC1,.,/,36,.,.
CN(C)c1ccc(NC(=O)c2sc(SCC(=O)Nc3ccc(Br)cc3)nc2N)cc1,.,.,.,.,.
Cc1ccc(-c2nc(CS(=O)CC(=O)NCCCN3CC(C)CC(C)C3)c(C)o2)cc1 (centres undefined),.,?,.,/,.
C=CCN1C(=S)CC(c2ccccc2)=Nc2ccccc21,.,?,.,?,.
O=C(Nc1ccc(F)cc1F)c1c(C(F)(F)F)ccnc1Oc1ccc(Cl)cc1,.,?,.,?,.
c1ccc2[nH]c(SCc3ccc(-c4nnco4)cc3)nc2c1,18,?,89,.,.
COc1ccc(NC(=O)C2CC(c3c(F)cccc3Cl)=NO2)cc1 (centres undefined),17.5,.,/,.,.
CC(C(=O)Nc1ccon1)N1C(=O)c2ccccc2S1(=O)=O (centres undefined),/,.,/,.,.
CC(=O)c1ccc(N2CCN(C(=O)c3ccc(Cn4c(=S)[nH]c5ccc(N6CCOCC6)cc5c4=O)cc3)CC2)cc1,.,.,59,?,.
CCN(C[C@H]1N[C@@](CC)(C(=O)OC)[C@H]2C(=O)N(Cc3ccccc3)C(=O)[C@@H]12)C(=O)c1ccc(F)cc1,/,/,/,/,.
CC1C(=O)CC(c2ccco2)NC1c1ccco1 (centres undefined),.,?,.,/,/
CC(=O)c1ccc(N2CCN(C(=O)Cc3cccs3)CC2)cc1,.,.,.,.[5.75 µM],.
CCOC(=O)C1=NN(c2ccc(Cl)cc2)C(=O)C1,57,.,121,.,.
CCOC(=O)/C(C#N)=C/c1ccc(N2CCN(C)CC2)cc1,29,.,.,.,.
CN1C(=O)c2ccc(NC(=O)c3c(C(=O)O)cccc3[N+](=O)[O-])cc2C1=O,.,.,.,.,.
CCCCSc1nnc2c(n1)OC(c1ccc(Br)s1)Nc1ccccc1-2 (centres undefined),/,/,/,/,.
O=C(NN1C(=O)C2C3C=CC([C@@H]2C1=O)C31CC1)c1ccccc1 (some centres undefined),.,.,.,.,.
CC1CC(C)CN(S(=O)(=O)c2ccc3c(c2)C(C)(C)C(=O)N3C)C1 (centres undefined),.,.,.,?,.
Cc1cc(=O)c(C(=O)O)nn1-c1ccccc1Cl,.,.,.,.,.
Fc1ccc(OCc2nc(-c3ccncc3)n[nH]2)cc1,.,.,.,.,?
SMILES,Cycloheximide cs,Pf growth 96h,Shiga toxin inh,Pf growth 48h,HCMV antiviral
O=C(O)CCCc1nc2ccccc2s1,.,/,.,.,.
COc1ccc2[nH]c(=O)c(CN(Cc3cccs3)S(=O)(=O)c3c(C)ccc4nsnc34)cc2c1,.,/,.,/,-102.5
COc1cccc(-n2ccnc2SCC(=O)Nc2nccs2)c1,21.4,.,.,.,.
Cc1c(-c2ccccc2)sc(N)c1C(=O)N1CCOCC1,.,.,.,13µM,.
COc1cccc2c1C(=O)c1c(O)c3c(c(O)c1C2=O)CC(O)(C(C)=O)CC3OC1CC(N(C)C)C(O)C(C)O1 (centres undefined),/,/,/,/,-98.3
CC(=O)Nc1ccc2nc(SCC(=O)Nc3ccc(N4CCOCC4)c(Cl)c3)sc2c1,69,.,98,.,.
COc1cccc(C(=O)CSc2nnnn2C2CCCCC2)c1,28,.,59,/,.
COc1ccc(OC)c(CC(NC(C)=O)C(=O)NC2CCN(c3c(Cc4ccccc4)c(C)nc4ncnn34)CC2)c1 (centres undefined),.,?,.,?,?
CSc1nc(N)c(C(=O)Nc2ccc([N+](=O)[O-])cc2)s1,32,.,50,.,.
Cc1ccsc1C1Nc2ccc3ncccc3c2C2=C1C(=O)CC(C)(C)C2 (centres undefined),.,1.17µM,.,1.65µM,?
c1ccc2[nH]c(CSc3ncnc4c3oc3ccccc34)nc2c1,16,.,62,.,.
COc1cccc(NC(=O)C(=O)N/N=C(\C)CC(=O)Nc2ccc(NC(C)=O)cc2)c1,32,.,84,.,.
COc1ccc(NC(=O)CN(C)C(=O)Cc2n[nH]c(=O)c3ccccc23)cc1,/,.,/,.,.
COc1ccc(CCN(Cc2ccccn2)C(=S)Nc2cccc(C)c2)cc1OC,.,.,.,11.7µM,.
Clc1cc(Cl)c(OCc2nc(-c3ccccn3)no2)cc1Cl,47,/,125,.,.
CC(C)CCNC(=O)c1cc(-c2ccc(Br)s2)nc2ccccc12,/,/,/,/,.
Cc1cccc(C)c1NC(=S)NCCc1ccc(O)c(O)c1,.,.,.,10µM,.
O=C(O)C1CC=CCC1C(=O)N1CC=C(c2ccccc2)CC1 (centres undefined),28.7,.,43.9,.,.
COc1ccc(OC)c(C2=NOC(C(=O)NCCN3CCOCC3)C2)c1 (centres undefined),.,.,.,.,.
Cc1nn(-c2ccccc2)c(C)c1/C=N/NC(=O)c1cc(-c2ccccc2)n[nH]1,.,9.28µM,.,14.7µM,-95.2
CC(=O)CN1Cc2ccccc2/C1=N\C(=O)Nc1ccccc1,16,?,.,.,.
CCCCOC(=O)Nc1nnc(CC)s1,43.4,.,56.0,/,.
Nn1c(SCc2ccccc2)nc2c(cnn2-c2ccccc2)c1=O,23,.,76,.,.
CCCCCCCCCCCC(=O)OCC(O)C1OCC(O)C1O (centres undefined),/,.,/,.,/
O=C(COc1ccc(Cl)cc1Cl)NNC(=S)Nc1ccc(F)cc1,.,.,.,.,-103
SMILES,Cycloheximide cs,Pf growth 96h,Shiga toxin inh,Pf growth 48h,HCMV antiviral
Cn1ccsc1=NC(=O)c1ccc(=O)[nH]c1,.,.,.,.,.
NC(=S)Nc1nccc(-c2cccs2)n1,40.8,.,60.9,.,.
Cc1ccc(N(C(=O)CNC(=O)c2ccco2)C(C(=O)NCC2CCCO2)c2ccccc2)cc1C (centres undefined),.,.,.,.,-67.3
Cc1nc2ccccn2c(=O)c1NC(=O)c1ccccc1Cl,/,/,/,/,.
O=C(O)Cc1c(C(=O)O)[nH]c2ccc(C(=O)O)cc12,.,.,.,.,.
Cc1ccc(C(C(=O)NC2CCCCC2)N(C(=O)Cc2c[nH]c3ccccc23)c2ccccc2)o1 (centres undefined),.,?,.,9.3µM,.
Cc1ccc2nc(NS(C)(=O)=O)sc2c1,.,.[5.75 µM],.,.,.
COc1ccc(NC(=O)Cc2ccc(-c3ccccc3)cc2)cn1,.,.,.,?,.

# From PubChem BioAssay
